{
  "source": "PubChem BioAssay AID1508647",
  "about": "(National Center for Advancing Translational Sciences (NCATS), 2021)",
  "note": "This is one part of the list. Results filed as inconclusive are left out. Calls of active or inactive are those of the source. Calls come from the whole dose curve; as a rule, active = well fitted inhibition curve with a large enough effect; inconclusive = small, poorly fitted or top-dose-only effect, or another doubt; inactive = no such curve, though single readings can be large or run the other way.",
  "data": [
    {"target": "Peripheral myelin protein 22 (Rattus norvegicus) (UniProt P25094)", "sequence (P25094 whole entry, looked up)": "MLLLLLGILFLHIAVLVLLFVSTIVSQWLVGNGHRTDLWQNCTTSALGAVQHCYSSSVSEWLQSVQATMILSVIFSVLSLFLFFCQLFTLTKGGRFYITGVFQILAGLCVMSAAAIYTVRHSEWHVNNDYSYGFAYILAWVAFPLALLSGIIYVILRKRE", "assay": "Cell-based HiBiT reporter assay to measure PMP22 protein expression in S16 Pmp22-HiBiT cells - Confirmatory screen", "conditions": "S16 Schwann cells Pmp22-HiBiT, luminescence, 48 h; series mostly up to 27.9 µM", "source_text": "Assay Provider: Jim Inglese Ph.D. National Center for Advancing Translational Science, National Institutes of Health, Rockville, MD CMT is a heterogeneous group of neurological disorders that affect approximately 1 in 2,500 people. In particular, the most common form of CMT, CMT1A is genetically linked to the duplication of the PMP22 gene which leads to Schwann cell overexpression, thus manifesting itself as a typical case of dose-sensitive diseases. […] We can further discriminate the effect of all transcriptionally active molecules on PMP22 translation or stability with an assay that incorporates a short NLuc peptide (HiBiT) at the C-terminus of expressed PMP22 (S16(f8) PMP22-HiBiT) allowing alpha complementation and luminescence detection of membrane-associated PMP22 protein. […] Miniaturization of these assays to 1536-well plate format for quantitative high throughput screening (qHTS) yielded rich data sets immediately from the qHTS assay (S16(c9) Pmp22-F2sN), when compared with data from a cell viability assay (Cell TiterGlo) to identify compounds that decreased the output signals through cellular toxicity to streamline the selection process of actives for subsequent characterization using the HiBiT assay (S16(f8) PMP22-HiBiT). […]", "values": [
      {"smiles": "Cc1ccc(NC(=O)c2nc(S(=O)(=O)Cc3cccc(C)c3)ncc2Cl)cc1", "outcome": "inactive"}
    ]}
  ]
}
